# Test results from PubChem BioAssay (EPA / NIEHS).
# Records with an inconclusive call do not appear. Activity calls are given as the source filed them. How the source made its calls: active means hit-call score of the fitted dose curve at least 0.9, where 1 is the maximum; inconclusive means response in the unintended direction; inactive means score below 0.9.
# Assay: ACEA_ER_80hr: ACEA Biosciences xCELLigence Real-Time Cell Analysis on Estrogen Receptor Agonism for Proliferation (AID 2282667)
# Conditions: T47D proliferation, impedance (xCELLigence), 80 h
# In short: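 Cell-growth kinetics were measured by impedance in T47D cells treated continuously with compound (top 100 uM final, 1:4 steps, 8 points). Activity at 80 h was scored as signal gain over the DMSO baseline.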
SMILES,outcome,AC50
CC(C)COC(=O)c1ccccc1,inactive,–
Nc1ccc(N)c([N+](=O)[O-])c1,inactive,–
CC(O)CN (configuration not stated),inactive,–
CC(CCO)CC(C)(C)C (configuration not stated),inactive,–
CCO[Si](CCC#N)(OCC)OCC,inactive,–
O=C(O)c1ccc(C(=O)O)c(C(=O)O)c1,inactive,–
CCCCCC(=O)O[C@]1(C(C)=O)CC[C@H]2[C@@H]3CCC4=CC(=O)CC[C@]4(C)[C@H]3CC[C@@]21C,–,5.01 nM (active)
CCCCCCCC1CCCC1=O (configuration not stated),inactive,–
O=C1CCCCCCCCCCCC(=O)OCCO1,inactive,–
CCCCOCCOC(=O)c1ccccc1C(=O)OCCOCCCC,inactive,–
N#CCCCC(C#N)CCC#N (configuration not stated),inactive,–
C=CC(=O)OCC(CO)(COC(=O)C=C)COC(=O)C=C,inactive,–
O=C(O)CS,inactive,–
CC(C)COC(=O)c1ccccc1O,inactive,–
c1coc(CNc2ncnc3nc[nH]c23)c1,inactive,–
NC(=O)c1cccnc1,inactive,–
CC12CCC(C1)C(C)(C)C2O (configuration not stated),inactive,–
O=C1OC2(c3ccc(O)cc3Oc3cc(O)ccc32)c2ccccc21,inactive,–
[Cl][Dy]([Cl])[Cl],–,43 nM (active)

SMILES,outcome,AC50
C=C1CC/C=C(\C)CC[C@@H]2[C@@H]1CC2(C)C,inactive,–
O=Cc1ccccc1O,–,10700 nM (active)
CC/C=C\C#N,inactive,–
CCCCC(CC)COC(=O)COc1ccc(Cl)cc1C (configuration not stated),inactive,–
CCCCCCCCOS(=O)(=O)O,inactive,–
CCCCCCCCCCO[C@@H]1O[C@H](CO)[C@@H](O)[C@H](O)[C@H]1O,inactive,–
CCCCC(CC)COCCO (configuration not stated),inactive,–
CCCc1ccc(N)cc1,inactive,–
OCCN1CCOCC1,inactive,–
C/C=C(\C)C(=O)OC/C=C(\C)CCC=C(C)C,inactive,–
CCn1cc(C(=O)O)c(=O)c2ccc(C)nc21,inactive,–
CCCCC1CCCCC(=O)O1 (configuration not stated),inactive,–
O=S(=O)(O)C(F)(F)C(F)(F)OC(F)(F)C(F)(F)F,inactive,–
CCCO[Si](OCCC)(OCCC)OCCC,inactive,–
Cc1ccccc1S,inactive,–
CC1=CC(O)CC(C)(C)C1 (configuration not stated),inactive,–
CCCCCc1cccc(=O)o1,inactive,–
COC(=O)c1ccc(C(=O)OC)cc1,inactive,–
